TROY NFkB inh – blocks TROY-dependent signaling in reporter cells; Q293 LMP1-TROYcd NF-kB luciferase reporter, 4 h; inhibition, % at 10 µM; actives 0.98% (n = 360,000); AID 1347056;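 active = compounds whose plate-normalised and pattern-corrected inhibition of the luciferase reporter signal at the single screening dose is 50% or more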
LGR2 inh – blocks bursicon-induced cAMP signaling via Drosophila LGR2. HEK293 LGR2, CRE-luciferase, bursicon-stimulated, 4 h. inhibition, % at 9.99 µM. actives 0.35% (n = 380,000);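 active = drop in luminescence signal, shown as inhibition above about 50% in the replicate tests, limit read from the data, passing the limit was not always enough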;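 also: agonist challenge used bursicon conditioned medium at about half maximal strength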
HSF-1 act – increases HSF-1 driven luciferase reporter signal | NIH3T3-HGL HSF-1 luciferase reporter, MG132, 8 h; 100% = twice DMSO control signal | actives 1.7% (n = 300,000) | activation, % at 9 µM;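 active = mean replicate activation of at least 50% with a set share of replicates each reaching 50%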;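 also: 0% = median of the neutral control wells and 100% = twice that signal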
TWEAK Fn14 block – blocks TWEAK-Fn14 interaction in a reporter cell assay. TWEAK-stimulated Fn14 reporter cells, luciferase luminescence, 8 h. inhibition, % at 10 µM. actives 2% (n = 360,000); in the data active = inhibition above about 50%
EBV LMP1 NFkB – inhibitors of Epstein-Barr LMP1-induced NF-kappaB reporter; LMP1-induced NF-kappaB luciferase reporter cells, luminescence; inhibition, % at 12.5 µM; actives 0.69% (n = 350,000); AID 504558; in the data active = inhibition above about 41%;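 also: 0% = neutral control wells and 100% = reference inhibitor control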
HSF1 inh – HSF1 inhibition. NIH3T3-HGL HSE-luciferase, MG132-induced, luminescence 8 h; active compounds read low. activity change, negative = inhibition, % at 7.5 µM (by protocol). actives 0.77% (n = 300,000). AID 2098;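 active = more than half of replicate wells show activity change below -50%, luminescence cut by over half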;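 also: luciferase reports HSF-1 transcriptional activity via heat shock element; 0% = median of DMSO wells and -100% = zero luminescence signal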
* marks the source's active call; other numbers are inactive results; . = no result shown. This is a sample that favours compounds with a hit; in the whole collection about 3.6% have one here.

SMILES	TROY NFkB inh	LGR2 inh	HSF-1 act	TWEAK Fn14 block	EBV LMP1 NFkB	HSF1 inh
O=C(N/N=C/c1cn(-c2cccs2)nc1-c1ccccc1)c1ccc(O)cc1	-29	-25	57*	14	-9	21
CC1Oc2ccccc2N(CC(=O)NCc2ccccc2)C1=O (stereo unspecified)	-20	-17	-90	-10	-8	-88*
CCOc1ccc(N2C(=O)/C(=C\c3ccc(OC)c(O)c3)S(=O)(=O)C2c2cccc([N+](=O)[O-])c2)cc1 (stereo unspecified)	5	-18	.	-9	-14	.
O=C(C[C@@H]1C=C[C@H](NC(=O)NC2CCCC2)[C@H](CO)O1)NCc1ccc(F)cc1	.	-4	.	.	.	.
Cc1oc2ccc(OCc3c(F)cccc3Cl)cc2c1C(=O)O	-1	-5	-66	-2	2	-57*
COc1ccc(CN(C)C[C@H]2Oc3ccc(NC(=O)NC(C)C)cc3CC(=O)N([C@H](C)CO)C[C@H]2C)cc1	.	16	.	.	.	.
CCN(CC)CCCN(C(=O)c1ccco1)c1nc(-c2ccc(Cl)cc2)cs1	-47	15	33	-50	-22	14
O=C(c1cccc(F)c1)N1CC[C@@H]2[C@H]1c1cc(C#Cc3ccc(F)cc3)ccc1N[C@@H]2CO	.	10	.	.	.	.
O=C(Nc1nccs1)c1ccc(Br)c(S(=O)(=O)N2CCCC2)c1	4	8	18	97*	-2	-3
Cc1ccccc1/C=C1\CCCc2ccccc2C1=O	-46	.	18	2	-53	14
CCCNC(=O)NC1C(NC(=O)NCCC)N(C)C(=O)N1C (stereo unspecified)	0	.	-68	16	-4	-57*
O=C(Cc1ccncc1)NCC[C@@H]1CC[C@@H](NC(=O)Nc2ccc(F)cc2)[C@@H](CO)O1	.	-4	.	.	.	.
Cc1ccc(S(=O)(=O)N[C@H]2CC[C@@H](CCn3cc(C(C)C)nn3)O[C@@H]2CO)cc1	.	20	.	.	.	.
O=C(N=C1c2ccccc2CN1c1ccc(F)c(F)c1)c1cccnc1	-48	-15	35	52*	-14	7
CCc1sc(C(=O)Nc2ncccc2C)cc1C	-37	-16	-3	-23	-6	-1
Cc1noc(C)c1NC(=O)Nc1ccc2c(c1)C(=O)N([C@@H](C)CO)C[C@H](C)[C@H](CN(C)Cc1ccc(C(F)(F)F)cc1)OCCCC[C@H](C)O2	.	-12	.	.	.	.
Cc1ccc(SC2=C(Sc3ccc(C)cc3)C(=O)c3ccccc3C2=O)cc1	60*	-91	13	47	-7	15
O=C(CCN1C(=O)/C(=C/c2cccs2)SC1=S)Nc1ccc(O)cc1	6	-2	15	-24	-4	11
Cc1ccc(NC(=O)Nc2cccc([N+](=O)[O-])c2)cc1F	45	-15	42	79*	10	0
COc1ccc(-n2c(C)cc(C(=O)COC(=O)c3cc(NC(=O)c4cccs4)c(OC)c(OC)c3)c2C)cc1	-13	-2	14	1	1	5
Clc1ccc2nc(-c3ccccc3)cn2c1	9	34	34	61*	-3	36
O=C(/C=C/c1ccc(Cl)cc1)NCc1cccs1	-78	-45	-5	-10	-33	-13
Cc1ccc(C(=O)/C=C/c2ccc3c(c2)OCO3)o1	-64	-56	60*	2	-2	41
Cc1nnc(NC(=O)CSc2nnc(Cc3cccn3C)n2CCc2ccccc2)s1	4	1	20	-9	66*	2
O=C(C[C@H]1CC[C@H]2[C@@H](COC[C@@H](O)CN2C(=O)Nc2ccc(C(F)(F)F)cc2)O1)NCC1CCCCC1	.	6	.	.	.	.
SMILES	TROY NFkB inh	LGR2 inh	HSF-1 act	TWEAK Fn14 block	EBV LMP1 NFkB	HSF1 inh
CC1(C)Cc2c(sc3nc(-c4cccs4)n(N)c(=O)c23)CO1	5	.	17	5	-17	11
CC(C)c1nc2ccccc2c2nnc(SCC(=O)NCc3ccco3)n12	13	-21	-69	35	3	-60*
C[C@H](CO)N1C[C@H](C)[C@@H](CN(C)S(=O)(=O)c2ccccc2)Oc2ccc(NC(=O)CCCN(C)C)cc2C1=O	.	10	.	.	.	.
Nc1nc(Nc2ccccc2)sc1C(=O)c1ccccc1	20	71*	62*	62*	-59	25
O=C(CSC1=NNC(c2ccccn2)S1)Nc1cccc(Cl)c1 (stereo unspecified)	7	-21	-37	20	-11	-27
COc1ccc(C(C(=O)NC2CCCC2)N(Cc2ccccc2)C(=O)c2snc(C(N)=O)c2N)cc1OC (stereo unspecified)	4	7	52*	24	2	18
COCC(=O)Nc1ccc2c(c1)C(=O)N(C)C[C@@H](OC)[C@@H](C)CN(C(=O)c1ccccn1)[C@H](C)CO2	.	10	.	.	.	.

Screens from PubChem BioAssay.
